The results in this text go back to PubChem BioAssay (Tox21).

Structures are written as SMILES. “And” between values parts separate entries of the source, which are not always exact repeats. Equal values may be shown once. Results filed as inconclusive are left out. More than one record can exist for a structure, and the calls need not agree. The source made the active and inactive calls. Calls follow the shape of the dose curve; as a rule, active = well fitted curve in the direction sought with a large enough effect in the repeat runs; inconclusive = weak or mixed curves; inactive = no such curve, though single readings can be large; an effect the other way counts as inactive or inconclusive.

A short description of experiment [1]: qHTS RealTime-Glo MT Cell Viability Assay in HepG2 cells - 40 hour (AID 1224870). Also: nearly all actives have a fitted effect of over 50% in size. The method, boiled down: (§1)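 HepG2 cells mixed with RealTime-Glo MT reagents (NanoLuc plus cell-permeant prosubstrate) were seeded at 600 cells/well, incubated 5 h at 37 C/5% CO2, then pinned with compounds in DMSO; nonlytic luminescence tracked viability during 40 h treatment.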
Background: qHTS replaces the single test concentration by a dilution series.

Experiment [2] in a line: A CellTox Green Cytotoxicity Assay to monitor cytotoxicity in HEK293 cells - 40 hour (AID 1224871). Also: nearly all actives have a fitted effect of over 45% in size. Also: potency is read from the fitted curve at half-maximal effect. The method, boiled down:
(§2)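 Each value comes from one timepoint of a single continuous run in which HEK293 cells with CellTox Green were exposed to compound for up to 40 h at 37 C, dye fluorescence rising with cell death.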

A short description of experiment [3]: qHTS RealTime-Glo MT Cell Viability Assay in HEK293 cells - 16 hour (AID 1224872). Also: top concentration of the series differs between compounds; nearly all actives have a fitted effect of over 50% in size. A digest of the protocol:
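HEK293 cells seeded with NanoLuc/prosubstrate reagent, rested 5 h at 37 C, then dosed and kept at 37 C up to 40 h. Nonlytic real-time luminescence from viable cells read at 0, 8, 16, 24, 32 and 40 h.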

Experiment [4] can be described thus: qHTS RealTime-Glo MT Cell Viability Assay in HepG2 cells - 8 hour (AID 1224873). Also: nearly all actives have a fitted effect of over 55% in size. Also: potency is read from the fitted curve at half-maximal effect. The method, boiled down:
as §1

A short description of experiment [5]: qHTS RealTime-Glo MT Cell Viability Assay in HEK293 cells - 40 hour (AID 1224874). Also: nearly all actives have a fitted effect of over 50% in size. The conditions noted are these: RealTime-Glo luminescence; max response: stronger effect = lower value. The method, boiled down: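 qHTS format; HEK293 cells with NanoLuc/prosubstrate reagent, 37 C/5% CO2 for 5 h pre-dosing; compounds 23 nL in DMSO; luminescence at each time point reflects viable cells.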

Experiment [6] is described as follows: A CellTox Green Cytotoxicity Assay to monitor cytotoxicity in HEK293 cells - 24 hour (AID 1224875). Also: series mostly up to about 77 µM; nearly all actives have a fitted effect of over 45% in size. A digest of the protocol:
as §2

The nature of experiment [7]: A CellTox Green Cytotoxicity Assay to monitor cytotoxicity in HepG2 cells - 16 hour (AID 1224876). Also: nearly all actives have a fitted effect of over 45% in size. A digest of the protocol: (§3)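 Continuous culture of HepG2 cells with a membrane-impermeant DNA dye; rising fluorescence marks dead cells. Compound exposure lasted up to 40 h at 37 C, with reads every 8 h from 0 h.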
The nature of experiment [8]: qHTS RealTime-Glo MT Cell Viability Assay in HepG2 cells - 32 hour (AID 1224877). Also: nearly all actives have a fitted effect of over 55% in size. The method, boiled down:
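HepG2 cells (600/well) were dispensed with RealTime-Glo reagents, incubated 5 h at 37 °C, then treated with compounds in DMSO for up to 40 h. Nonlytic NanoLuc luminescence reflecting viable cells was read at each stated time point.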

Experiment [9] in a line: A CellTox Green Cytotoxicity Assay to monitor cytotoxicity in HepG2 cells - 24 hour (AID 1224878). Also: nearly all actives have a fitted effect of over 45% in size. A digest of the protocol: as §3
The nature of experiment [10]: A CellTox Green Cytotoxicity Assay to monitor cytotoxicity in HepG2 cells - 40 hour (AID 1224879). Also: nearly all actives have a fitted effect of over 40% in size. A digest of the protocol: as §3
% is scaled to controls: 0 for no effect and ±100 for the full control effect.

As to `O=C(O)CCCCCCCCC(=O)O`, the call in [1], in experiment [7] and in [8] was inactive. Further, the Potency result in experiment [2], in experiment [3], in experiment [4], in [6], in [9] and in experiment [10] was “inactive” in each case. The max response in experiment [5] is 1.05% (inactive) and 1.59% (inactive).

`C=CCCCCCCCCC(=O)O`: the result in experiment [1], in experiment [7] and in experiment [8] was inactive. The Potency result in experiment [2], in experiment [3], in experiment [4], in experiment [6], in experiment [9] and in experiment [10] was “inactive” throughout. For the same molecule, in experiment [5], the max response is 12.5% (inactive) and 0.601% (inactive).

For the molecule `COc1ccc([N+](=O)[O-])cc1N`, the molecule was classed as inactive in experiment [1], in [7] and in experiment [8]. Besides, the Potency result in experiment [2], in [3], in experiment [4], in [6], in experiment [9] and in [10] was “inactive” throughout. Besides, the max response in experiment [5] was -5.95% (inactive) and 0.4% (inactive).

On to `c1ccc2c(c1)Cc1ccccc1-2`, for which the outcome in experiment [1], in experiment [7] and in experiment [8] was inactive. Also, the Potency in [2] is 39.5 µM (active) and 54.9 µM (active). In addition, the Potency entry in experiment [3], in experiment [4], in experiment [9] and in experiment [10] was “inactive” in each case. For the same molecule, the max response in [5] is -9.32% (inactive) and 10% (inactive).

Regarding `CN(C)CCOC(=O)COc1ccc(Cl)cc1`, the molecule was called inactive in [1], in experiment [7] and in [8]. Further, the Potency entry in experiment [2], in experiment [3], in experiment [4], in experiment [6], in [9] and in experiment [10] was “inactive” throughout. The max response in [5] was -6.44% (inactive) and 0.203% (inactive).

`CCCCCCCCCCO`: the molecule was called inactive in experiment [1], in [7] and in experiment [8]. Further, the Potency in [2] was 24.6 µM (active) and inactive. The Potency result in experiment [3], in experiment [4], in experiment [9] and in experiment [10] was “inactive” each time. Besides, the max response in experiment [5] was 1.72% (inactive) and 1.45% (inactive).

On to `CC(C)c1cccc(C(C)C)c1`, for which the call in [1], in [7] and in [8] was inactive. In addition, the Potency entry in experiment [2], in experiment [3], in experiment [4], in experiment [6], in experiment [9] and in experiment [10] was “inactive” each time. Further, the max response in [5] was 2.88% (inactive) and 7.17% (inactive).

In the case of `COc1ccc(N)c(C)c1`, the outcome in [1], in [7] and in [8] was inactive. Moreover, the Potency entry in [2], in experiment [3], in experiment [4], in [6], in [9] and in experiment [10] was “inactive” each time. Also, the max response in [5] was 9.17% (inactive) and 3.97% (inactive).

As to `C=CC(C)CCCC(C)(C)O` (stereo not drawn), the result in experiment [1], in experiment [7] and in experiment [8] was inactive. Moreover, the Potency result in [2], in experiment [3], in [4], in [6], in [9] and in experiment [10] was “inactive” throughout. The max response in experiment [5] is 5.11% (inactive) and 3.85% (inactive).

Take `CCOC(=O)c1ccc(N)cc1`: the molecule was called inactive in [1], in experiment [7] and in experiment [8]. The Potency result in [2], in experiment [3], in experiment [4], in [6], in [9] and in experiment [10] was “inactive” in each case. Moreover, the max response in experiment [5] was -17.4% (inactive).

In the case of `CCCCCCCO`, the molecule was called inactive in [1], in experiment [7] and in experiment [8]. For the same molecule, the Potency entry in [2], in [3], in [4], in experiment [6], in experiment [9] and in experiment [10] was “inactive” throughout. In addition, the max response in experiment [5] was 10.9% (inactive) and 3.74% (inactive).

In the case of `Clc1ccccn1`, the call in [1], in experiment [7] and in experiment [8] was inactive. The Potency entry in experiment [2], in experiment [3], in experiment [4], in [6], in [9] and in [10] was “inactive” in each case. In addition, the max response in experiment [5] was 5.77% (inactive) and 7.16% (inactive).

Consider `CC(CCO)CC(C)(C)C` (stereo not drawn), for which the result in experiment [1], in experiment [7] and in [8] was inactive. For the same molecule, the Potency result in [2], in experiment [3], in experiment [4], in experiment [6], in [9] and in experiment [10] was “inactive” each time. The max response in experiment [5] was -6.13% (inactive) and 0.884% (inactive).

Consider `C[C@]12CCC(=O)C=C1CC[C@@H]1[C@@H]2[C@@H](O)C[C@@]2(C)[C@H]1CC[C@]2(O)C(=O)CO`, for which the Potency entry in experiment [2], in experiment [6], in [9] and in experiment [10] was “inactive” in each case. Besides, the result in [7] was inactive.

Consider `Cc1ccc2ncccc2c1`, for which the call in experiment [1], in experiment [7] and in experiment [8] was inactive. The Potency entry in experiment [2], in experiment [3], in [4], in experiment [6], in [9] and in experiment [10] was “inactive” in each case. The max response in experiment [5] was 0.634% (inactive) and 3.71% (inactive).

As for `O=C(O)Cn1c(=O)n(Cc2ccc(Br)cc2F)c(=O)c2ccc(Cl)cc21`, the call in experiment [1] and in [7] was inactive. The Potency result in experiment [2], in experiment [3], in [6], in experiment [9] and in [10] was “inactive” in each case. Further, in [4], the Potency was 21.9 µM (active) and 8.49 µM (active).

As for `CCNC(=S)NCC`, the outcome in [1], in [7] and in experiment [8] was inactive. Moreover, the Potency entry in experiment [2], in experiment [3], in experiment [4], in [6], in [9] and in experiment [10] was “inactive” throughout. Further, the max response in [5] was -2.25% (inactive) and -1.34% (inactive).

In the case of `O=S(=O)(O)c1ccc(N=Nc2c(O)ccc3cc(S(=O)(=O)O)ccc23)cc1`, the Potency result in [2], in experiment [4], in experiment [6], in [9] and in [10] was “inactive” throughout. In addition, the max response in experiment [5] was -20% (inactive). For the same molecule, in experiment [7], the call was inactive.

`CC(=O)CCC=C(C)C`: the molecule was called inactive in experiment [1], in experiment [7] and in experiment [8]. The Potency result in experiment [2], in [3], in [4], in experiment [6], in experiment [9] and in experiment [10] was “inactive” each time. Further, in experiment [5], the max response is 10.6% (inactive) and -4.31% (inactive).

For `CC(C)(C)c1cc(Cc2cc(C(C)(C)C)c(O)c(C(C)(C)C)c2)cc(C(C)(C)C)c1O`, the molecule was classed as inactive in experiment [1], in experiment [7] and in [8]. For the same molecule, the Potency entry in experiment [2], in experiment [3], in experiment [4], in experiment [6], in experiment [9] and in experiment [10] was “inactive” each time. In experiment [5], the max response was 3.98% (inactive) and -14.3% (inactive).
